Results from PubChem BioAssay AID463173 (ICCB-Longwood Screening Facility, Harvard Medical School, 2010).
Among all 52,000 compounds or so, about 1,700 (3.3%) were called active. This is one part of a sample in which actives are shown more often than they occur. No stated cut-off is given here; in the data, active means survival mostly below about 52% (no sharp cut-off); inactive means mostly above about 56%.

tested on: Wild type; experiment: S. aureus survival, RN4220 and DeltatarO strains – OD600, teichoic acid synthesis inhibitors, primary screen (AID 463173); conditions: S. aureus RN4220 wild type/DeltatarO growth, OD600, 18 h, stronger effect = lower value, screened at 18.75 µg/mL (by protocol)

| Compound | survival |
| --- | --- |
| Nc1nc2nc(-c3ccc(Cl)cc3)cc(C(F)(F)F)n2n1 | 144% (inactive) |
| O=C(Nc1cccc(C(=O)OCc2cc(=O)n3nc(C4CC4)sc3n2)c1)c1ccc(F)cc1 | 81% (inactive) |
| O=C(NCc1ccc2c(c1)CCN2C(=O)c1ccc(Cl)cc1)c1cccc(F)c1 | 55% (inactive) |
| O=C(Nc1ccccc1C(F)(F)F)C1CCN(S(=O)(=O)c2ccccc2)CC1 | 72% (inactive) |
| Cc1ccc2c(CNCCc3ccc(Cl)cc3)c(C(=O)O)n(Cc3ccc(F)cc3)c2c1 | 4% (active) |
| CSc1ccc(-c2nc3cccc(C)n3c2Nc2ccc(Cl)cc2)cc1 | 101% (inactive) |
| Cc1cc(C)c(Cn2c(C3CC(=O)N(c4ccc(F)cc4)C3)nc3ccccc32)c(C)c1 (stereo not given) | 86% (inactive) |
| COCCCNC(=O)C1CCN(c2nn3cc(-c4ccc(F)cc4)nc3s2)CC1 | 88% (inactive) |
| Cc1ccc(NC(=O)CSc2ncc3c(n2)-c2ccc(Cl)cc2N(C)S3(=O)=O)cc1F | 69% (inactive) |
| COc1cc2nc(SCc3ccc(Cl)cc3)n3nc(CCn4nc(C)cc4C)nc3c2cc1OC | 71% (inactive) |
| Cc1ccc(NC(=O)Cn2c(=O)n(Cc3ccco3)c(=O)c3sc4ccccc4c32)cc1C | 126% (inactive) |
| Cc1ccc(NC(=O)CN2C(=O)C3(SCC(=O)N3c3ccc(F)c(F)c3)c3ccccc32)c(C)c1 (stereo not given) | 69% (inactive) |
| COc1ccc(CCNC(=O)Cn2nc(C)n3c(cc4occc43)c2=O)cc1OC | 86% (inactive) |
| COc1cccc(NC(=O)CCc2nnc3n(CC(C)C)c(=O)c4ccccc4n23)c1 | 92% (inactive) |
| COc1ccc(C(=O)Oc2ccc3oc(=O)sc3c2)cc1 | 95% (inactive) |
| CCCOc1ccc(C(=O)Nc2sc3c(c2C(=O)OCC)CCCCC3)cc1 | 27% (inactive) |
| COc1ccc(C(=O)Nc2nc3ccccc3n2CCOc2ccc(Cl)cc2)cc1 | 4% (active) |
| Cc1ccc(C)c(NC(=O)C(=O)NCCc2csc3nc(-c4ccccc4C)nn23)c1 | 129% (inactive) |
| N#Cc1c(NC(=O)CN2CCCCC2)sc2c1CCC2 | 109% (inactive) |
| COc1ccc(-c2noc(CN(C(=O)c3ccc(C)cc3C)C(C)C)n2)cc1 | 0% (active) |

| Compound | survival |
| --- | --- |
| CCc1ccccc1N(C)C(=O)C1CCCN(c2ncnc3c2nc2n3CCCCC2)C1 (stereo not given) | 75% (inactive) |
| COc1ccc(OC)c(NC(=O)Cn2cc(C(=O)c3ccc(Cl)cc3)c(=O)c3cc(OC)ccc32)c1 | 68% (inactive) |
| O=c1c2ccccc2n(Cc2c(F)cccc2Cl)c(=O)n1CCc1ccccc1 | 83% (inactive) |
| Cc1cc(C)cc(NS(=O)(=O)c2ccc3[nH]cc(C(=O)N(C)Cc4ccccc4)c(=O)c3c2)c1 | 111% (inactive) |
| Cc1cc(C)cc(NC(=O)c2cc(S(=O)(=O)NCCC3=CCCCC3)ccc2F)c1 | 80% (inactive) |
| CCOC(=O)c1cnc2c(ccc3ccccc32)c1Nc1cccc(Cl)c1 | 23% (inactive) |
| O=C(NCC(c1cccnc1)N1CCN(Cc2ccccc2)CC1)C(=O)Nc1cccc(F)c1 (stereo not given) | 114% (inactive) |
| CCCOc1ccc(C2C(=O)N(C3CCCCCC3)CC(=O)N2Cc2ccccc2OC)cc1OC (stereo not given) | 87% (inactive) |
| CCn1cc(CCC(=O)NCc2ccccc2OC)c2ccccc21 | 76% (inactive) |
| COc1ccc(N2CC3=C(C2=O)C(c2ccc(O)c(OC)c2)NC(=O)N3C)cc1 (stereo not given) | 71% (inactive) |
| CCOC(=O)c1cc(-c2ccccc2)n(-c2cccc(C(=O)Nc3cccc(C(C)=O)c3)c2)c1C | 70% (inactive) |
| COC(=O)c1scc(-c2ccc(C)cc2)c1S(=O)(=O)N1CCN(c2ccc(F)cc2)CC1 | -6% (active) |
| CCc1ccccc1NC(=O)Cn1nc(C(F)(F)F)c2c1CCC2 | 74% (inactive) |
| COc1ccccc1OCC(=O)N1CCC(c2nc3ccccc3o2)CC1 | -12% (active) |
| Cc1ccccc1NS(=O)(=O)c1ccc2[nH]cc(C(=O)N3CCCCC3)c(=O)c2c1 | 68% (inactive) |
| CCC(=O)Nc1ccc(CC)cc1-c1nc2ccccc2n(CC(=O)Nc2ccccc2C)c1=O | 88% (inactive) |
| COC(=O)c1ccc(C2Nc3c(C)cccc3-c3cc(C)nn32)cc1 (stereo not given) | -4% (active) |
| CCN1CCC(N(Cc2cccc(OC)c2)C(=O)Nc2cccc(C)c2C)CC1 | -3% (active) |
| CC(=O)Nc1ccc(NC(=O)c2cc3sccc3n2Cc2ccc(Cl)cc2)cc1 | 91% (inactive) |
| CCCc1cc(=O)[nH]c(Nc2ccc(O)cc2C)n1 | 110% (inactive) |

| Compound | survival |
| --- | --- |
| CCOC(=O)c1ccc(NC(=O)CC2C(=O)N(c3ccc(F)cc3)C(=O)N2Cc2ccc(C)cc2)cc1 (stereo not given) | 61% (inactive) |
| Cc1ccc(OCC(=O)Nc2cccc(C(=O)OCc3cc(=O)n4c(C)csc4n3)c2)cc1 | 69% (inactive) |
| Cc1ccc(C)c(NC(=O)CN2C(=O)C(C)(C)c3ccccc32)c1 | 76% (inactive) |
| CCc1cccc(NC(=O)CNS(=O)(=O)c2ccc3nc(C)sc3c2)c1 | 72% (inactive) |
| Cc1ccc2nsnc2c1S(=O)(=O)NC(C)(C)C | 96% (inactive) |
| CCc1cc(=O)[nH]c(SCc2nc(-c3ccccc3)no2)n1 | 87% (inactive) |
| Cc1ccccc1C(=O)Nc1nc2c(s1)CC(C(C)(C)C)CC2 (stereo not given) | 124% (inactive) |
| CCn1c2ccccc2c2cc(NC(=O)COC)ccc21 | 108% (inactive) |
| COc1ccc(N(C(=O)COc2ccc(Br)cc2)S(=O)(=O)c2ccc(C)cc2)cc1 | 87% (inactive) |
| CCCNC(=O)Cn1ncc2c3ccccc3n(CCC)c2c1=O | 133% (inactive) |
| COc1cc2ncc(C(=O)c3ccc(C)cc3)c(N3CCCCC3)c2cc1OC | 2% (active) |
| O=C(c1ccc2c(c1)OCCO2)N(Cc1cccnc1)c1nc2c(Cl)cccc2s1 | 128% (inactive) |
| COCCCNC(=O)c1cc(-c2cccnc2)nc2ccccc12 | 118% (inactive) |
| CCn1c2ccccc2c2cc(CN3CCN(Cc4ccc(OC)c(OC)c4)CC3)ccc21 | 14% (active) |
| Cc1csc2nc(-c3cccc(NC(=O)C(C)C)c3)cn12 | 80% (inactive) |
| O=c1c2c3c(sc2nnn1Cc1ccc(Br)cc1)CCCC3 | 28% (inactive) |
| CCOc1ccc(NC(=O)CCCn2c(C)c3cnn(-c4ccccc4)c(=O)c3c2C)cc1 | 89% (inactive) |
| Cc1ccc(S(=O)(=O)NCCc2cn3ccsc3n2)cc1 | 57% (inactive) |
| CCOC(=O)CSc1ccc2nnc(CCNS(=O)(=O)c3ccccc3)n2n1 | 87% (inactive) |
| Cc1ccc(-n2ncc3c(NCCC4=CCCCC4)ncnc32)cc1 | -3% (active) |
